Source: PubChem BioAssay (National Center for Advancing Translational Sciences (NCATS))
A selection: hits, their analogues and other compounds. The true share with any hit is near 18%.
RORg inh: qHTS for inhibitors of ROR gamma transcriptional activity | Nuclear receptor ROR-gamma (Mus musculus), P51450 | Drosophila S2 Gal4-RORgamma UAS-luciferase reporter, 20 h | Potency, µM (doses to about 53.6 µM), for inactives: at the top dose activity change, negative = inhibition, hits mostly inhibitors | actives 5.4% (n = 310,000) | AID 2551, 2010; also: potency is read from the fitted curve at half-maximal effect; nearly all actives have a fitted effect of over 60% in size
Target sequence (P51450 whole entry, looked up, the tested form may be a part): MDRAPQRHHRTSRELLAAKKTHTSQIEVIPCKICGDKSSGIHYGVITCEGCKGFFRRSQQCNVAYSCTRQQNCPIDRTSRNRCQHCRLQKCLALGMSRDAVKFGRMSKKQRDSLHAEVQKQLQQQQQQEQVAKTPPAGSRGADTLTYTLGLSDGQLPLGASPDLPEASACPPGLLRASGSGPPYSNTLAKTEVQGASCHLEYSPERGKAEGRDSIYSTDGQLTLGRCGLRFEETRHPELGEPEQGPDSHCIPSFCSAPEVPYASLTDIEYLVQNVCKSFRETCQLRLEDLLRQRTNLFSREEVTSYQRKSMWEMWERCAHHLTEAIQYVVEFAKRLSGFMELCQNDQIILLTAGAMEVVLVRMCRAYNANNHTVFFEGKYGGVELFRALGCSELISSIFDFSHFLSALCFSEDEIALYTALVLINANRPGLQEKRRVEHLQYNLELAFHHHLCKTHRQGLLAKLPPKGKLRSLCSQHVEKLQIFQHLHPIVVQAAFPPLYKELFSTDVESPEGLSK
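Compounds are pin-transferred onto Drosophila Schneider cells expressing a copper-inducible Gal4–ROR gamma transactivation domain fusion. After 1 hr, copper sulfate is added to 700 uM final; luciferase is read 20 hr later.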
IL1B secr inh: qHTS for Inhibitors of Inflammasome Signaling: IL-1-beta AlphaLISA Primary Screen; THP-1 LPS/ATP IL-1B secretion, AlphaLISA, 16 h; hits give low values; actives 4.7% (n = 360,000); activity change, % at 57.5 µM; in the data active = activity change below about -50%; inconclusive = mostly about -30% to -49%
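Secreted IL-1B measured by AlphaLISA bead assay after 16 h compound exposure of THP-1 cells; compounds (final up to 57.5 uM) added 1 h before LPS (250 ng/mL) and ATP (1.25 mM) stimulation; lower signal means less secretion.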
LDHA inh: qHTS assay for inhibitors of human lactate dehydrogenase | actives 0.15% (n = 480,000) | purified LDHA, NADH/diaphorase-resazurin fluorescence; hits give low values | L-lactate dehydrogenase A chain (Homo sapiens), P00338 | activity change, % (values are at about 110 or 230 µM); in the data active = activity change below about -30%; inconclusive = mostly about -25% to -30%;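 also: plate controls were DMSO wells for no effect and wells without enzyme for full effect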
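Remaining NADH was detected by diaphorase (0.133 mg/mL) converting 37 µM resazurin to fluorescent resorufin, read at 0 and 20 minutes. The preceding 5-minute room-temperature reaction used 2 nM LDHA, 0.2 mM sodium pyruvate and 0.06 mM NADH at pH 7.4.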
DT40 TDP1 no CPT: qHTS for Inhibitors of human tyrosyl-DNA phosphodiesterase 1 (TDP1): qHTS in cells in absence of CPT | DT40 Tdp1-/- hTDP1 cells, no CPT, ATP luminescence, 48 h | Potency, µM (top dose mostly 46.2 µM), for the others: at the highest dose activity change, negative = growth inhibition, hits mostly inhibitors | actives 15% (n = 420,000) | AID 686978, 2013; also: potency is read from the fitted curve at half-maximal effect; nearly all actives have a fitted effect of over 55% in size
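Camptothecin absent (DMSO only). Human TDP1-complemented DT40 knockout cells, 400 cells/well, 37 °C for minimum 48 hr; ATP measured via CellTiter-Glo, 30 min dark incubation, luminescence.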
TDP1 cell CPT: qHTS for Inhibitors of human tyrosyl-DNA phosphodiesterase 1 (TDP1): qHTS in cells in presence of CPT; actives 12% (n = 420,000); AID 686979, 2013; chicken DT40 Tdp1-/-;hTDP1 cells + 20 nM CPT, ATP luminescence, 48 h; Potency, µM (series often up to 46.2 µM), for the others: top-dose activity change, negative = growth inhibition, usual class: inhibitors; also: potency is read from the fitted curve at half-maximal effect; nearly all actives have a fitted effect of over 55% in size
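Chicken DT40 Tdp1-/- cells complemented with human TDP1, 400 cells/well, exposed to compounds plus 20 nM camptothecin for at least 48 h at 37 C; viability read as ATP content by CellTiter-Glo luminescence.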
VP16 counter: VP16 counterscreen qHTS for inhibitors of ROR gamma transcriptional activity. Drosophila S2 Gal4-VP16 UAS-luciferase, luminescence, 20 h. Potency, µM (titrated, usually from 53.6 µM), for the others: at the top dose activity, negative = inhibition, actives largely listed as inhibitors. actives 3.5% (n = 310,000);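 also: Gal4-VP16 expression switched on by copper sulfate through the metallothionein promoter; potency is read from the fitted curve at half-maximal effect; nearly all actives have a fitted effect of over 50% in size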
Active calls of the source: *; ? = inconclusive; · = not tested or not shown; [ ] = remark or other dose. Unless noted, calls follow the shape of the dose curve; as a rule, active = well fitted curve in the direction sought with a large enough effect; inconclusive = small, poorly fitted or top-dose-only effect, or another doubt; inactive = no such curve, though single readings can be large; an effect the other way counts as inactive or inconclusive. Unless noted, % is scaled to controls: 0 for no effect and ±100 for the full control effect.

SMILES | RORg inh | IL1B secr inh | LDHA inh | DT40 TDP1 no CPT | TDP1 cell CPT | VP16 counter
O=C(/C=C/c1c[nH]c2ccccc12)c1ccccc1 | -1% | 5 | 1 | ? | 21µM* | ?
CNc1cccc(-c2cc(OC)c(OC)c(OC)c2)n1 | · | 0 | 0 | ? | ? | ·
COc1cccc(CNCCSc2nnnn2-c2ccccc2)c1OC | · | · | 4 | 23µM* | ? | ·
Cc1ccc(Nc2nc(CSc3nnnn3C3CCCC3)cs2)cc1 | · | · | -8 | · | · | ·
CC(OC(=O)c1ccc(Cl)c([N+](=O)[O-])c1)C(=O)N1CCN(Cc2ccccc2)CC1 (stereo unspecified) | · | -96* | 1 | ? | ? | ·
O=S1(=O)[C@H]2C[C@H](CO)O[C@@]2(CO)CN1Cc1ccc(-c2ccc(F)cc2)cc1 | · | 64 | 4 | ? | ? | ·
CCCCNC(=O)c1cc2cc(OCC)ccc2n1C | · | · | 0 | · | · | ·
COc1ccc(-c2noc(CCC(=O)NC3CCCCCC3)n2)cc1 | 25% | 21 | -5 | 1% | ? | -6%
CCN(Cc1ccccc1OC)CC1CCCN(CCc2cccc(OC)c2)C1 (stereo unspecified) | 0% | ? | -3 | ? | 15µM* | 2%
COC(=O)c1sc(-c2cccs2)cc1NC(=O)/C=C/C(=O)O | -90% | -92* | -1 | 15µM* | ? | ?
COc1ccc(-c2c3c(=O)n(C)c(=O)n(C)c3c3c(-c4cccc(C)c4)nc4ccccc4n23)cc1 | · | · | -2 | 21µM* | ? | ·
Cc1c(C(=O)N2CCCCC2C)sc2nc3n(c(=O)c12)CCC3 (stereo unspecified) | -5% | 11 | -10 | 0% | -10% | -2%
Cc1[nH]nc2ncc(C=O)cc12 | · | · | 4 | · | · | ·
Cc1ccccc1C(=O)Nc1ccc2oc(-c3ccccc3F)nc2c1 | · | · | 1 | · | · | ·
Cc1ccc(Cn2ccsc2=NC(=O)CCl)cc1 | ? | -100* | -1 | 5.8µM* | 12µM* | ?
CCOc1c(OC)cccc1C1CC(=O)Nc2cc(OC)c(OC)cc21 (stereo unspecified) | 19% | 10 | -2 | 18µM* | ? | -4%
CCOc1ccccc1NC(C)C(=O)Nc1cc(C(F)(F)F)ccc1N1CCOCC1 (stereo unspecified) | 37% | 11 | -3 | 18µM* | ? | -24%
CCOC(=O)N1CCC(NC(=O)c2cc3cc(OC)ccc3[nH]2)CC1 | · | · | 9 | · | · | ·
CN(Cc1ccccc1)C(=O)c1ccc(NC(=O)Cc2ccc(NC(=O)C3CCN(C(=O)CCc4ccccc4)CC3)cc2)cc1 | · | 23 | -1 | 10µM* | 26µM* | ·
Cn1c(=O)c2c(n(C)c1=O)n(CC(=O)NC(C)(C)C)c(=O)n2C | · | · | 2 | · | · | ·
COc1ccccc1Nc1nc(N)nc(CN2CCc3ccccc3C2)n1 | 11µM* | -5 | -2 | ? | ? | ?
CCCSc1nn(CCN(C)C)c2nc3sc(C)c(CC)c3c(=O)n12 | · | · | 8 | · | · | ·
CCOc1c(Br)cc(/C=C/C(=O)c2ccc(F)cc2)cc1OC | · | · | 12 | · | · | ·
CCCOc1cccc(C(=O)Nc2ccc3c(c2)OCCO3)c1 | -42% | -4 | -2 | 23µM* | -71% | -30%
Cc1ccccc1CC(=O)Nc1ccc(OC2CCCC2)cc1 | · | · | 2 | · | · | ·
SMILES | RORg inh | IL1B secr inh | LDHA inh | DT40 TDP1 no CPT | TDP1 cell CPT | VP16 counter
COc1cc(NC(=S)N2c3ccccc3CC2C)cc(OC)c1 (stereo unspecified) | 8.9µM* | 31 | -1 | -11% | 18% | 18µM*
COC(=O)c1ccccc1NC(=O)CC1Sc2ccccc2NC1=O (stereo unspecified) | · | · | 6 | · | · | ·
Cc1cccc(C)c1OCC(=O)Nc1cccc(S(=O)(=O)N2CCCCCC2)c1 | · | -5 | -2 | 21µM* | 21µM* | ·
COC(=O)CCNC(=O)C(C)(C)c1ccccc1 | · | · | 6 | · | · | ·
COC(=O)c1sc(N2C(=O)c3oc4ccccc4c(=O)c3C2c2cccs2)nc1C (stereo unspecified) | -16%[0.365 µM] | -7 | -6 | 16µM* | 18µM* | ·
COc1ccc(C2CC(=O)c3ccccc3O2)cc1 (stereo unspecified) | -4% | -60* | -1 | ? | ? | 0%
COc1ccccc1NC(=S)NNC(=O)c1nn(C)c(C)c1Cl | 19% | 11 | 0 | -15% | 3% | 17%
C1=Cc2ccccc2/C1=C\c1cc2c3c(c1)CCCN3CCC2 | · | · | 3 | 5µM* | 1.1µM* | ·
O=C(Cn1nnc(-c2ccccc2)n1)Nc1ccccc1N1CCOCC1 | -12% | ? | -12 | 13µM* | ? | 13%
Cc1c(C(=O)NCc2ccc(Cl)cc2)oc2ccc3c(c12)C(=O)CC(C)(C)O3 | · | · | -7 | 15µM* | ? | ·
COCCN(Cc1ccc(F)cc1)Cc1cc(=O)n2c3c(sc2n1)CCCC3 | · | · | 2 | · | · | ·
CCOc1ccc(-n2nc(C(=O)NCCCN(CC)Cc3ccccc3)c3ccccc3c2=O)cc1 | · | · | 5 | · | · | ·
Cc1onc(-c2ccccc2)c1C(=O)O/N=C(\N)c1ccc([N+](=O)[O-])o1 | -1% | -5 | -3 | 15µM* | 16µM* | -23%
O=[N+]([O-])c1cccc2nc(/C=C/c3cccc(F)c3)ccc12 | · | · | 0 | · | · | ·
Cc1ccc(-c2nnn(Cc3csc(-c4ccc(C)cc4)n3)n2)cc1 | · | · | 0 | · | · | ·
CC1Cc2cc(S(=O)(=O)N3CCCCC3)ccc2N1C(=O)C1CCC1 (stereo unspecified) | 20% | -7 | 0 | ? | 21µM* | 8%
COc1cc(OC)cc(-c2nnc(NC(=O)CCS(=O)(=O)c3ccccc3)o2)c1 | · | -72* | -7 | 16µM* | ? | ·
O=C(c1ccc2ccccc2c1)N1CCN(c2ccc(O)cc2)CC1 | -14% | 2 | 23 | ? | ? | -3%
